A number with no mark means an inactive call. Calls follow the shape of the dose curve; as a rule, active = well fitted curve in the direction sought with a large enough effect in the repeat runs; inconclusive = weak or mixed curves; inactive = flat fitted curve, though single readings scatter.
Test: qHTS assay to test for compound auto fluorescence at 590 nm (red) in HepG2 cells (AID 720674)
Conditions: HepG2 autofluorescence, red 540/590 nm, 1 h; series mostly up to 91.3 µM; fluorescence, relative to Rose Bengal: at the top concentration
From the text: U.S. Tox21 Program National Center for Advancing Translational Sciences [NCATS] NIH Chemical Genomics Center [NCGC] U.S. Environmental Protection Agency [EPA] National Institutes of Environmental Health Sciences [NIEHS] National Toxicology Program [NTP] U.S. Food and Drug Administration [FDA] Tox21 Assay Overview: Compound auto fluorescence often interferes with screening of the compound library against various biological targets and signaling pathways. Some of these compounds may have fluorophoric properties. Such properties may interfere with the assay outputs resulting in false positives and/or negatives. To decrease such complications and ensure the compound activities are relevant in terms of biological response, the Tox21 10K compound library was screened for auto fluorescence. From the fluorophores used as reporter signals in our screening assays, the auto fluorescence equivalencies of compounds against three fluorophores have been evaluated: Triamterene, Fluorescein and Rose Bengal sodium for blue, green and red fluorescence, respectively. The fluorescence intensities were measured using Excitation/Emission wavelengths at 405/460nm, 485/535nm and 540/590nm for blue, green and red labels, respectively. This assay includes the red fluorescence data.
Tox21 Assay Protocol Summary: 2,000 HepG2 cells in 5 uL of culture medium (MEM containing 10% FBS) per well were dispensed into black wall/clear bottom 1536-well plates using a Multidrop Combi Dispenser (ThermoFisher Scientific, Waltham, MA). The assay plates were incubated overnight at 37 C to allow cell attachment to the well bottom, followed by the transfer of 23 nL compound or DMSO vehicle by a pintool work station (Kalypsys , San Diego, CA). After the assay plates were incubated for 1 hr at 37 C and 5% CO2, fluorescence intensities in the assay plates were measured by an Envision (PerkinElmer, Shelton, CT) plate reader using three labels for measuring blue, green and red fluorescence at […] 460, 535 and 590 nm respectively.
% is scaled to controls: 0 for no effect and ±100 for the full control effect.

Structure (SMILES) | fluorescence, relative to Rose Bengal
OCc1c2ccccc2cc2ccccc12 | 0.121%
Cc1nc(-c2ccccn2)ncc1C(=O)Nn1cc(C)c2cc(F)ccc21 | 0.209%
CCCCC(CC)COC(=O)COc1cc(Cl)c(Cl)cc1Cl (stereo not given) | 0.221%
CCC(=O)c1ccc2c(c1)N(CCCN(C)C)c1ccccc1S2 | -0.251% [at 46 µM]
C[C@@H]1CN(c2c(F)c(F)c3c(=O)c(C(=O)O)cn(C4CC4)c3c2F)C[C@H](C)N1 | 0.758% [at 46 µM]
O=C(O[C@@H](C(=O)O)[C@@H](OC(=O)c1ccccc1)C(=O)O)c1ccccc1 | -0.0159% [at 95.7 µM]
CCOc1ccc(OCC)c(Cl)c1 | -0.0218%
CN(C)CCOc1ccccc1Cc1ccccc1 | -0.163% [at 46 µM]
CC(C)(C)c1ccc(OC(=O)c2ccccc2O)cc1 | -0.244%
CN(CC1(C)CCCO1)S(=O)(=O)c1ccc(Cl)c(S(N)(=O)=O)c1 (stereo not given) | 0.117% [at 46 µM]
CO[C@@]1(NC(=O)CSCC#N)C(=O)N2C(C(=O)O)=C(CSc3nnnn3C)CS[C@@H]21 | 0.0026% [at 46 µM]
CCOc1ccccc1N | -0.084%
CCN(O)CC | -0.0174%
O=C1CCC(C2CCCCC2)CC1 | -0.148%
OCC(CBr)(CBr)CBr | 0.0016%
CCN(CC)CCOc1ccc(Cc2ccccc2)cc1 | -0.168% [at 46 µM]
O=C(O)C(=O)Cc1c[nH]c2ccccc12 | -0.371%
C1CCOC1 | -0.0122% [at 95.7 µM]
Cc1ccc([N+](=O)[O-])cc1Cl | 0.242% [at 95.7 µM]
C=CCCCCCCCCO | -0.003%

Structure (SMILES) | fluorescence, relative to Rose Bengal
COc1ccc(Nc2ccc(OC)cc2)cc1 | 0.0002% [at 95.7 µM]
CC(=O)Oc1cc(C(C)C)c(OCCN(C)C)cc1C | 0.0269% [at 18.6 µM]
CC1(O)CSC(C)(O)CS1 (stereo not given) | -0.21%
ICCc1ccccc1 | -0.327%
CC1(C)O[C@@H]2C[C@H]3[C@@H]4CCC5=CC(=O)CC[C@]5(C)[C@@]4(F)[C@@H](O)C[C@]3(C)[C@]2(C(=O)CCl)O1 | -0.0973% [at 18.6 µM]
C1CSCCS1 | 0.0531%
O=C1Nc2ccc([N+](=O)[O-])cc2C1=O | -0.227%
Clc1cccc(-c2cc(Cl)cc(Cl)c2)c1 | 0.38%
O=C1CCCc2ccccc21 | -0.213%
CC1=C(O)C(=O)OC1C (stereo not given) | -0.0097%
CCCCNc1cc(C(=O)O)cc(S(N)(=O)=O)c1Oc1ccccc1 | -0.242% [at 18.6 µM]
COc1cc(N)c(Cl)cc1C(=O)NC1CCN(Cc2ccccc2)CC1 | -0.629% [at 18.6 µM]
COC(=O)c1ccc2cc(C(=O)OC)ccc2c1 | 0.064% [at 18.6 µM]
CCCCCCOc1ccc(N)cc1 | 0.0163%
CC(C)=CCC[C@](C)(O)[C@@H]1CC=C(C)CC1 | 0.058%
CCC(=O)O[C@]1(C(=O)SCF)[C@H](C)C[C@H]2[C@@H]3C[C@H](F)C4=CC(=O)C=C[C@]4(C)[C@@]3(F)[C@@H](O)C[C@@]21C | -0.521% [at 18.6 µM]
COC(=O)C(C)O (stereo not given) | 0.067% [at 95.7 µM]
CC(C)CCCCCCc1ccc(OCCOCCO)cc1 | 0.048% [at 95.7 µM]
Oc1ccccc1C=NCc1ccccc1 | 0.15% [at 46 µM]
CCOc1ccc(NC(N)=O)cc1 | 0.0595%

Reference: PubChem BioAssay (Tox21)
